From PubChem BioAssay AID1159580 (chemical genetic matrix, 2015)
The whole screen tested about 5,500 compounds, of which about 2,000 (36%) were called active. About 18% were inconclusive and are not listed. Cut-off read from the data, not from the text of the source: active = normalized growth mostly below about 0.91 (no sharp cut-off); inconclusive = no clear call, values can overlap the other calls; inactive = mostly above about 0.92. This is one part of the list.

Experiment: chemical genetic growth profiling, strain panel (AID 1159580);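 note: tested at 20 µM; growth read once vehicle control cultures reached saturation at 30 °C; 1 = growth at the plate median or of vehicle wells; lower values mean less growth of the strain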
Conditions: S. cerevisiae deletion strains, growth OD
[1] = locus YAR019C, strain CDC15, stronger effect = lower value
[2] = locus YBL105C, strain PKC1, stronger effect = lower value
[3] = locus YBR135W, strain CKS1, stronger effect = lower value
[4] = locus YBR136W, strain MEC1, stronger effect = lower value
[5] = locus YBR160W, strain CDC28, stronger effect = lower value
[6] = locus YDL017W, strain CDC7, stronger effect = lower value
[7] = locus YDL028C, strain MPS1, stronger effect = lower value
[8] = locus YDL101C, strain DUN1, stronger effect = lower value
[9] = locus YDL108W, strain KIN28, stronger effect = lower value
[10] = locus YDL132W, strain cdc53, stronger effect = lower value
[11] = locus YDL214C, strain PRR2, stronger effect = lower value
[12] = locus YDR052C, strain DBF4, stronger effect = lower value
[13] = locus YDR054C, strain cdc34, stronger effect = lower value
[14] = locus YDR226W, strain ADK1, stronger effect = lower value
[15] = locus YDR477W, strain SNF1, stronger effect = lower value
[16] = locus YER123W, strain YCK3, stronger effect = lower value
[17] = locus YER133W, strain GLC7, stronger effect = lower value
[18] = locus YFL009W, strain cdc4, stronger effect = lower value
[19] = locus YFL029C, strain CAK1, stronger effect = lower value
[20] = locus YFR003C, strain YPI1, stronger effect = lower value
[21] = locus YFR019W, strain FAB1, stronger effect = lower value
[22] = locus YFR028C, strain CDC14, stronger effect = lower value
[23] = locus YGR040W, strain KSS1, stronger effect = lower value
[24] = locus YGR052W, strain FMP48, stronger effect = lower value
[25] = locus YGR092W, strain DBF2, stronger effect = lower value
[26] = locus YHR030C, strain SLT2, stronger effect = lower value
[27] = locus YHR079C, strain IRE1, stronger effect = lower value
[28] = locus YHR082C, strain KSP1, stronger effect = lower value
[29] = locus YHR205W, strain SCH9, stronger effect = lower value
[30] = locus YIL147C, strain SLN1, stronger effect = lower value
[31] = locus YJL095W, strain BCK1, stronger effect = lower value
[32] = locus YJL128C, strain PBS2, stronger effect = lower value
[33] = locus YJL157C, strain FAR1, stronger effect = lower value
[34] = locus YJR016C, strain ILV3, stronger effect = lower value
[35] = locus YJR066W, strain TOR1 (second series), stronger effect = lower value
[36] = locus YJR066W, strain TOR1, stronger effect = lower value
[37] = locus YKL048C, strain ELM1, stronger effect = lower value
[38] = locus YKL067W, strain YNK1, stronger effect = lower value
[39] = locus YKL101W, strain HSL1, stronger effect = lower value
[40] = locus YKL193C, strain SDS22, stronger effect = lower value
[41] = locus YKL203C, strain TOR2, stronger effect = lower value
[42] = locus YLR113W, strain HOG1, stronger effect = lower value
[43] = locus YLR133W, strain CKI1, stronger effect = lower value
[44] = locus YLR403W, strain SFP1, stronger effect = lower value
[45] = locus YML070W, strain DAK1, stronger effect = lower value
[46] = locus YMR001C, strain CDC5, stronger effect = lower value
[47] = locus YMR205C, strain PFK2 (second series), stronger effect = lower value
[48] = locus YMR277W, strain FCP1, stronger effect = lower value
[49] = locus YNL006W, strain LST8, stronger effect = lower value
[50] = locus YNL020C, strain ARK1, stronger effect = lower value
[51] = locus YNL161W, strain CBK1, stronger effect = lower value
[52] = locus YNL183C, strain NPR1, stronger effect = lower value
[53] = locus YNL207W, strain RIO2, stronger effect = lower value
[54] = locus YNL222W, strain SSU72, stronger effect = lower value
[55] = locus YNL307C, strain MCK1 (second series), stronger effect = lower value
[56] = locus YOL078W, strain AVO1, stronger effect = lower value
[57] = locus YOL136C, strain PFK27, stronger effect = lower value
[58] = locus YOR061W, strain CKA2, stronger effect = lower value
[59] = locus YOR119C, strain RIO1, stronger effect = lower value
[60] = locus YOR231W, strain MKK1, stronger effect = lower value
[61] = locus YOR329C, strain SCD5, stronger effect = lower value
[62] = locus YPL031C, strain PHO85, stronger effect = lower value
[63] = locus YPL153C, strain RAD53, stronger effect = lower value
[64] = locus YPL204W, strain HRR25, stronger effect = lower value
[65] = locus YPL209C, strain IPL1, stronger effect = lower value
[66] = locus YPL256C, strain CLN2, stronger effect = lower value
[67] = locus YPR025C, strain CCL1, stronger effect = lower value
[68] = locus YPR106W, strain ISR1, stronger effect = lower value
[69] = locus YPR111W, strain DBF20, stronger effect = lower value
[70] = strain NNK1, stronger effect = lower value
[71] = strain TSCII, stronger effect = lower value

Measured: normalized growth

O=C(NNc1ccc(Cl)cc1)c1ccc(F)cc1F
active: [16] 0.404 | [21] 0.547 | [25] 0.345 | [26] 0.372 | [31] 0.271 | [35] 0.606 | [37] 0.747 | [42] 0.373 | [43] 0.701 | [45] 0.54 | [55] 0.451 | [57] 0.616 | [58] 0.399 | [66] 0.487
inactive: [1] 0.937 | [2] 0.942 | [3] 0.952 | [4] 0.946 | [5] 0.942 | [6] 0.95 | [7] 0.959 | [8] 0.949 | [9] 0.959 | [10] 0.967 | [11] 0.701 | [12] 0.938 | [13] 0.949 | [14] 0.967 | [15] 0.701 | [17] 0.755 | [18] 0.971 | [19] 0.944 | [20] 0.952 | [22] 0.958 | [23] 0.718 | [24] 0.63 | [27] 0.747 | [28] 0.762 | [29] 0.663 | [30] 0.953 | [32] 0.897 | [33] 0.736 | [34] 0.94 | [36] 0.759 | [38] 0.752 | [39] 0.784 | [40] 0.949 | [41] 0.855 | [44] 0.744 | [46] 0.942 | [47] 0.826 | [48] 0.956 | [49] 0.968 | [50] 0.765 | [51] 0.947 | [52] 0.777 | [53] 0.946 | [54] 0.946 | [56] 0.948 | [59] 0.796 | [60] 0.695 | [61] 0.95 | [62] 0.766 | [63] 0.696 | [64] 0.723 | [65] 0.941 | [67] 0.947 | [68] 0.965 | [69] 0.974 | [70] 0.937 | [71] 0.947

Cc1ccc(N2C(=O)CSC2c2ccc(Cl)c(Cl)c2)cc1Cl (configuration not stated)
active: [26] 0.808 | [42] 0.791 | [66] 0.826
inactive: [1] 0.982 | [2] 0.974 | [3] 0.982 | [4] 0.976 | [5] 0.978 | [6] 0.975 | [7] 0.977 | [8] 0.97 | [9] 0.98 | [10] 0.982 | [11] 0.95 | [12] 0.98 | [13] 0.971 | [14] 0.973 | [15] 0.96 | [16] 0.956 | [17] 0.981 | [18] 0.977 | [19] 0.977 | [20] 0.973 | [21] 0.97 | [22] 0.988 | [23] 0.965 | [24] 1.01 | [25] 0.935 | [27] 0.887 | [28] 1.07 | [29] 0.94 | [30] 0.981 | [31] 0.918 | [32] 0.922 | [33] 0.961 | [34] 0.988 | [35] 0.913 | [36] 0.995 | [37] 0.957 | [38] 0.959 | [39] 0.953 | [40] 0.977 | [41] 1.01 | [43] 0.947 | [44] 0.95 | [45] 0.943 | [46] 0.975 | [47] 0.977 | [48] 0.981 | [49] 0.976 | [50] 0.933 | [51] 0.977 | [52] 0.994 | [53] 0.968 | [54] 0.988 | [55] 0.942 | [56] 0.982 | [57] 0.928 | [58] 0.953 | [59] 1.03 | [60] 0.937 | [61] 0.972 | [62] 0.957 | [63] 0.984 | [64] 0.933 | [65] 0.976 | [67] 0.977 | [68] 0.971 | [69] 0.962 | [70] 0.959 | [71] 0.981
